# Laboratory results as given in PubChem BioAssay (NCATS).
# Several values for one entry are separate records, joined by “and”; a condition that tells them apart may be missing. Equal entries are not always repeated. Values without a mark were called inactive. Records with an inconclusive call do not appear. Entries that show only a call come without a potency. Activity calls are given as the source filed them. Unless noted, the call rests on the fitted dose curve; in most records, active means well fitted curve in the direction sought with a large enough effect; inconclusive means small, poorly fitted or top-dose-only effect, or another doubt; inactive means no such curve, though single readings can be large; an effect the other way counts as inactive or inconclusive.
# Tests used:
# [1] = biological target: Thyroid hormone receptor beta (Homo sapiens) (UniProt P10828); assay: qHTS assay for small molecule antagonists of thyroid hormone receptor beta signaling (AID 588547; active means well fitted inhibition curve with a large enough effect in the signal ratio, with a control signal flat, not every such curve was filed as active; the % refers to the signal ratio;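 further: cells stimulated with 0.4 nM T3 agonist during compound exposure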); settings: TR-UAS-bla HEK293, beta-lactamase ratio, antagonist mode, 18 h
# Procedure, shortened: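 TR-UAS-bla GripTite HEK293 cells in 2% charcoal/dextran FBS medium; compounds 0.59 nM to 92 uM with T3 at 0.4nM final, 18 h at 37 C. Beta-lactamase read by CCF4 fluorescence (460/530 nm); Hill fits gave IC50 and efficacy.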
# [2] = biological target: Luciferin 4-monooxygenase (Photinus pyralis) (UniProt P08659); assay: Biochemical firefly luciferase enzyme assay for NPC (AID 624030); further: nearly all actives have a fitted effect of over 70% in size; further: potency means the concentration at half of the fitted maximal effect; settings: purified P. pyralis luciferase, luminescence, 5 min; series mostly up to 58.6 µM
# Procedure, shortened: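 Purified P. pyralis luciferase at 10 nM in 50 mM Tris Acetate (final), luminescence read within 5 minutes of enzyme addition to compounds. Activity normalised to PTC124 versus DMSO; concentration-response curves classed by r2, magnitude and activity.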
# [3] = S16 Schwann cell viability assay (CellTiter-Glo assay) (AID 624031); settings: S16 rat Schwann cells viability, 24 h; series mostly up to 57.5 µM;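 further: native untransfected S16 rat Schwann cells; cellular ATP luminescence as a viability measure; nearly all actives have a fitted effect of over 70% in size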
# Procedure, shortened: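 Concentration-effect curves come from CellTiter-Glo luminescence of S16 rat Schwann cells after 24 h compound exposure. Each reading was normalized to DMSO wells (0%) and wells without cells, and curves were ranked by r2 and response magnitude.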
# [4] = S16 Schwann cell PMP22 intronic element firefly luciferase assay (AID 624032); settings: S16 rat Schwann cells, PMP22 element FLuc, 24 h; series mostly up to 57.5 µM; further: nearly all actives have a fitted effect of over 30% in size
# Procedure, shortened: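 Rat S16 Schwann cells stably carrying firefly luciferase driven by a PMP22 intronic element, in 10% FBS, treated 24 h at 37 C. ONE-Glo luminescence normalized to PTC124 control and DMSO (0%); curves classed by r2, magnitude and activity.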
# [5] = S16 Schwann cell PMP22 intronic element beta-lactamase assay (AID 624044; calls by dose curve; further: nearly all actives have a fitted effect of over 15% in size); settings: S16 rat Schwann cells, PMP22 element beta-lactamase FRET, 24 h; series mostly up to 38.3 µM
# Procedure, shortened: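 Rat S16 Schwann cells with beta-Lac driven by a PMP22 intronic element, compound-treated 24 h at 37 °C. LiveBLAzer FRET B/G read: 460 nm normalized to potassium clavulanate vs DMSO; 535 nm FRET as viability; concentration-effect curves classified.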
# [6] = qHTS assay for small molecule activators of the p53 signaling pathway (AID 651743; active means well fitted activation curve with a large enough effect in the signal ratio, not every such curve was filed as active; the % refers to the signal ratio); settings: HCT-116 p53RE-bla, beta-lactamase FRET ratio, 16 h; activation: active compounds read high
# Procedure, shortened: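 p53RE-bla HCT-116 cells carrying a beta-lactamase reporter under p53 response elements were exposed to compounds for 16 hours at 37 C. Reporter activity read as fluorescence after 2 hours at room temperature with LiveBLAzer B/G FRET substrate.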
# [7] = qHTS assay for small molecule activators of the nuclear factor-kappa B (NF-kB) signaling pathway (AID 651749; active means well fitted activation curve with a large enough effect in the signal ratio; the % refers to the signal ratio); settings: NF-kB-bla ME-180 cells, beta-lactamase FRET ratio, 16 h; active compounds read high
# Procedure, shortened: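 NF-kB-bla ME-180 cells carrying a beta-lactamase reporter under an NF-kB response element, 2,000 cells/well, exposed to compound for 16 hr at 37C; FRET-based beta-lactamase fluorescence read-out of pathway activation.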
# [8] = qHTS assay for small molecule disruptors of the mitochondrial membrane potential - 1 hr assay (AID 651754; calls by dose curve; further: potency means the concentration at half of the fitted maximal effect; nearly all actives have a fitted effect of over 35% in size); settings: series mostly up to 92.2 µM
# Procedure, shortened: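 HepG2 cells, attached overnight, were exposed to compound for 1 hr at 37C, then stained 30 min with a potentiometric dye. Ratio of red aggregate (590nm) to green monomer (535nm) fluorescence reports membrane potential; collapse shifts signal toward green.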
# [9] = qHTS assay for small molecule disruptors of the mitochondrial membrane potential - 5 hr assay (AID 651755; calls by dose curve; further: nearly all actives have a fitted effect of over 40% in size); settings: JC-1-type ratio dye; series mostly up to 92.2 µM
# Procedure, shortened: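 HepG2 cells (2,000/well), attached overnight, exposed to compound 5 hr at 37C, then Mito-MPS dye 30 min. Fluorescence read for monomers (490/535 nm) and aggregates (540/590 nm).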
# [10] = biological target: Tumor necrosis factor (Homo sapiens) (UniProt P01375); assay: qHTS assay to identify small molecules that stimulate Tumor Necrosis Factor-alpha (TNF-alpha) secretion (AID 651757; active means well fitted curve in the direction sought with a large enough effect in the signal ratio; the % refers to the signal ratio); settings: Human cells, HTRF 665/615 ratio; series mostly up to 92.2 µM
# Procedure, shortened: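 THP-1 cells (3000/well) exposed to compounds 17 hrs at 37 C. Secreted TNF-alpha detected by HTRF with cryptate- and XL665-labeled anti-TNF-alpha antibodies after 3 hr at room temperature.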
# [11] = qHTS assay for environmental chemicals that activate the Aryl hydrocarbon Receptor (AhR) signaling pathway (AID 651777); settings: 1A2-DRE human hepatoma cells, luciferase, 24 h; activation: active compounds read high; further: nearly all actives have a fitted effect of over 15% in size
# Procedure, shortened: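 Stable CYP1A2 promoter/DRE-luciferase human hepatoma line treated 24 hr; One-Glo luminescence, 30 min RT.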
# [12] = biological target: Peroxisome proliferator-activated receptor alpha (Homo sapiens) (UniProt Q07869); assay: qHTS assay for small molecule agonists of the peroxisome proliferator-activated receptor alpha (PPARalpha) signaling pathway (AID 651778); settings: PathHunter PPARalpha complementation, chemiluminescence, 6 h; active compounds read high
# Procedure, shortened: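 Enzyme-fragment complementation assay in which ligand-bound PPARalpha translocates and forms an active enzyme that generates chemiluminescence. Cells were plated overnight, exposed to compound for 6 hr at 37 C, and then given detection reagent for 60 min at room temperature.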
# [13] = qHTS assay for small molecule agonists of the antioxidant response element (ARE) signaling pathway (AID 651741; active means well fitted activation curve with a large enough effect in the signal ratio; the % refers to the signal ratio); settings: HepG2 ARE-bla reporter, beta-lactamase FRET ratio, 16 h; series mostly up to 96 µM
# Procedure, shortened: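 CellSensor ARE-bla HepG2 cells (2,000/well) carrying ARE-driven beta-lactamase, exposed 16 h at 37 C. LiveBLAzer B/G FRET substrate added for 2 h at room temperature; fluorescence intensity read.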
# [14] = qHTS assay to identify small molecules that stimulate interleukin-8 (IL-8) secretion (AID 651758; active means well fitted activation curve with a large enough effect in the signal ratio; the % refers to the signal ratio); settings: HTRF ratio (665/615); series mostly up to 92.2 µM
# Procedure, shortened: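 THP-1 cells (2000/well) exposed to compound 16 h at 37 C; secreted IL-8 then detected by HTRF with cryptate- and XL665-labelled anti-IL-8 antibody pair after 1-3 h at room temperature.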
# [15] = biological target: Voltage-gated inwardly rectifying potassium channel KCNH2 (Homo sapiens) (UniProt Q12809); assay: qHTS Assay for Small Molecule Inhibitors of the Human hERG Channel Activity (AID 588834); settings: U2OS BacMam hERG, FluxOR thallium flux fluorescence; series mostly up to 46.1 µM;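 further: lower thallium flux fluorescence means stronger hERG block; nearly all actives have a fitted effect of over 50% in size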; further: potency means the concentration at half of the fitted maximal effect
# Procedure, shortened: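 U2OS cells BacMam-transduced with hERG, 2000 cells/well, compound ~10 min at 37 °C before stimulation buffer. FluxOR thallium flux fluorescence read kinetically on FDSS; decrease indicates block; AC50 from Hill fits.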
# Thyroid hormone receptor beta (Homo sapiens), sequence (P10828 whole entry, looked up): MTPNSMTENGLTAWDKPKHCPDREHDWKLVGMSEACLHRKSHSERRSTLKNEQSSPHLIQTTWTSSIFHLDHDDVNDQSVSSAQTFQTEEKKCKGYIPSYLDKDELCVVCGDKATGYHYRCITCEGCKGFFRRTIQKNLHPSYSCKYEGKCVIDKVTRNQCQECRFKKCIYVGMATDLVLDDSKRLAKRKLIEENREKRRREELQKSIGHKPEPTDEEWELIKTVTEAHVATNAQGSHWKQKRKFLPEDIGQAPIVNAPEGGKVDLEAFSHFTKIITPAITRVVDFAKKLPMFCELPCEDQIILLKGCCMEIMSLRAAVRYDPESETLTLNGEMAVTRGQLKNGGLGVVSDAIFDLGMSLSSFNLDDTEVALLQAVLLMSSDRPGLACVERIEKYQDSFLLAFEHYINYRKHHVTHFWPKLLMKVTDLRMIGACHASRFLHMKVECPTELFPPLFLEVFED
# Tumor necrosis factor (Homo sapiens), sequence (P01375 whole entry, looked up): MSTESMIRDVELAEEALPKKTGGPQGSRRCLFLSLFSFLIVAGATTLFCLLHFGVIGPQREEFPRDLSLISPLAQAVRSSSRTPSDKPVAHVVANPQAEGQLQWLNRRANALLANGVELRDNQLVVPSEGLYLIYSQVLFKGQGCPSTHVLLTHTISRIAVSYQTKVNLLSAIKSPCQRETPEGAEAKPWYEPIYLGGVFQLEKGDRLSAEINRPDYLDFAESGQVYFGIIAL
# Peroxisome proliferator-activated receptor alpha (Homo sapiens), sequence (Q07869 whole entry, looked up, the tested form may be a part): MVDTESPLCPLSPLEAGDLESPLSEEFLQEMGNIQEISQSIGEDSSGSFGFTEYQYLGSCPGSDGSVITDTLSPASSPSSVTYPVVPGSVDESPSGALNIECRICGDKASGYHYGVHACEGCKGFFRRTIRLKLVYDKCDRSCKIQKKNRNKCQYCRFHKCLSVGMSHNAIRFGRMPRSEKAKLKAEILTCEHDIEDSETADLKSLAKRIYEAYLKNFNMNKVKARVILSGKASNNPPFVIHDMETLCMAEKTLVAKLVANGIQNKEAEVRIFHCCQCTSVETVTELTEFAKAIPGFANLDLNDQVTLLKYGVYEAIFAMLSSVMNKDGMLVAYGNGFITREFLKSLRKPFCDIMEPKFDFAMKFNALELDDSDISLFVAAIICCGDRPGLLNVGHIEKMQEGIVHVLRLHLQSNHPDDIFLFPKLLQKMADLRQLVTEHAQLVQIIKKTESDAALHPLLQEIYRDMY
# Voltage-gated inwardly rectifying potassium channel KCNH2 (Homo sapiens), sequence (Q12809 whole entry, looked up): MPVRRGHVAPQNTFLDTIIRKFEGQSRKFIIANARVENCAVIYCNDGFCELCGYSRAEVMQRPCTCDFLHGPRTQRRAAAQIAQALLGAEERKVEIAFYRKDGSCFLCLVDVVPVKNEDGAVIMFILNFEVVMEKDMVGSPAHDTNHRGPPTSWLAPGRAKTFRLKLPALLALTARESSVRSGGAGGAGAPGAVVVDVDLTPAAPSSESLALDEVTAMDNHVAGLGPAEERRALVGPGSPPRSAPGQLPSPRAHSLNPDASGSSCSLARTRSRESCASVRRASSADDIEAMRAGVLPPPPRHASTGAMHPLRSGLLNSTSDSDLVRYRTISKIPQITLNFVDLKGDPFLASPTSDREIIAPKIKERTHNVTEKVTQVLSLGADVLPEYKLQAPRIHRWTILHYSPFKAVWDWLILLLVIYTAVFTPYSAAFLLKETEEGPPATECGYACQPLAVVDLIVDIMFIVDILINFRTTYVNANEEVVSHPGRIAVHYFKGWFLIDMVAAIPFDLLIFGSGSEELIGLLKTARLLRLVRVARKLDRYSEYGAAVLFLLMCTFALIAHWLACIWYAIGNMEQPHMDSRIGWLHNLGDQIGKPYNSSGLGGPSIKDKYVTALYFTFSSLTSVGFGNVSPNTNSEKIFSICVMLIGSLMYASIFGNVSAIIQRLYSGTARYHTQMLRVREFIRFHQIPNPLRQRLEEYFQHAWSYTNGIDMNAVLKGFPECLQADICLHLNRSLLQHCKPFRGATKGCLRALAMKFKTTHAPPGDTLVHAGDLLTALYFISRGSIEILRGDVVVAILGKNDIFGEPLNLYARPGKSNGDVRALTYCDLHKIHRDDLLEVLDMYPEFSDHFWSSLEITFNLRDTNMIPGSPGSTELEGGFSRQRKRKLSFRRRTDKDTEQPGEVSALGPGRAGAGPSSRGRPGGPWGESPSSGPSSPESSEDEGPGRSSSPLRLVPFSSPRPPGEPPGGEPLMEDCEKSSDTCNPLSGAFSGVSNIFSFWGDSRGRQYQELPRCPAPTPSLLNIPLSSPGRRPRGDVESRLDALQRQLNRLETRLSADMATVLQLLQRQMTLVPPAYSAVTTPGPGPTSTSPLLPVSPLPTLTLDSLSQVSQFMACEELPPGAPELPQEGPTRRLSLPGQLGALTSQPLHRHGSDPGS
# Luciferin 4-monooxygenase (Photinus pyralis), sequence (P08659 whole entry, looked up): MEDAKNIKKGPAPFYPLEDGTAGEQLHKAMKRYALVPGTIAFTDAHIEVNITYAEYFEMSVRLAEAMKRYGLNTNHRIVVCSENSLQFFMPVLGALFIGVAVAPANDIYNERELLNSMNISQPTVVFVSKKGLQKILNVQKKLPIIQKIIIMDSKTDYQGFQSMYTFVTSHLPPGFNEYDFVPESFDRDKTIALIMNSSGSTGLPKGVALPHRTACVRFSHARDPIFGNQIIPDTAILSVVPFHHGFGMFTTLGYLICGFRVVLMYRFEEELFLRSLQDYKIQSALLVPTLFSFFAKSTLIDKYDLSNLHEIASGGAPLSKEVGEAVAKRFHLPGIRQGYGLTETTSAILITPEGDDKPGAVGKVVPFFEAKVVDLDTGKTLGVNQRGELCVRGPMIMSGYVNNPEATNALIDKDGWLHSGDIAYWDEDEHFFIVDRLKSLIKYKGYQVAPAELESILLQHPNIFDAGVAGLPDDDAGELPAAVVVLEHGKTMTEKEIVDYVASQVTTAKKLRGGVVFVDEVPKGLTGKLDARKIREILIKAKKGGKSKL
smiles,measurement,setting,value
CCCCC(CC)COC(=O)c1ccc(N(C)C)cc1 (stereo unspecified),activity change % (negative = inhibition),[1],-0.537% and 3.83%
same,Potency,[2],inactive
same,Potency,[3],inactive
same,Potency,[4],inactive
same,Potency,[5],inactive
same,activation,[6],0.436% and -4.01%
same,activation,[7],-1.46% and -0.821%
same,Potency,[8],7.5 µM (active)
same,Potency,[9],inactive
same,outcome,[10],inactive
same,activation,[11],8.87% and 0.16%
same,max response,[12],0.44% and -4.46%
NC(=O)c1ccccc1O,activity change % (negative = inhibition),[1],-15.4%
same,Potency,[2],inactive
same,Potency,[3],inactive
same,Potency,[4],inactive
same,Potency,[13],inactive
same,activation,[6],-1.87%
same,activation,[7],-1.49%
same,outcome,[10],inactive
same,outcome,[14],inactive
same,activation,[11],2.51%
same,max response,[12],4.04%
O=C1c2cccc3c2[C@H](CCC3)CN1[C@@H]1CN2CCC1CC2,Potency,[15],12.6 µM (active)
C#C[C@]1(O)CC[C@H]2[C@@H]3[C@H](C)CC4=C(CCC(=O)C4)[C@H]3CC[C@@]21C,Potency,[15],inactive
CCO[C@@H]1O[C@H](C(COCc2ccccc2)OCc2ccccc2)[C@H](OCc2ccccc2)[C@H]1O (stereo partly specified),Potency,[15],inactive
CCCCCCCCCCCCCCCCO,activity change % (negative = inhibition),[1],11.7%
same,Potency,[2],inactive
same,Potency,[3],inactive
same,Potency,[4],inactive
same,Potency,[13],inactive
same,activation,[7],-1.7%
same,activation,[11],1.7%
same,max response,[12],0.0651%
CC(C)(C)CC(C)(C)c1ccc(O)c(-n2nc3ccccc3n2)c1,activity change % (negative = inhibition),[1],-12.9%
same,Potency,[15],inactive
same,Potency,[2],inactive
same,Potency,[3],inactive
same,Potency,[4],inactive
same,activation,[6],-5.96%
same,activation,[7],1.97%
same,activation,[11],5.11%
same,max response,[12],12.6%
CC(C)(C)NCC(O)COc1cccc2c1C[C@H](O)[C@H](O)C2 (stereo partly specified),Potency,[15],inactive
Cc1cn([C@H]2C[C@H](F)[C@@H](CO)O2)c(=O)[nH]c1=O,Potency,[15],inactive
COc1ccc(S(=O)(=O)N2c3ccc(Cl)cc3[C@@](O)(c3ccccc3Cl)[C@H]2C(=O)N2CCC[C@@H]2C(N)=O)cc1OC,Potency,[15],inactive
O=C(O)c1ccc(S(=O)(=O)N(Cl)Cl)cc1,activity change % (negative = inhibition),[1],9.05%
same,Potency,[15],inactive
same,Potency,[2],inactive
same,Potency,[3],inactive
same,Potency,[4],inactive
same,activation,[6],-0.128%
same,activation,[7],-0.114%
same,activation,[11],0.0057%
same,max response,[12],7.46%
OC[C@H]1O[C@@H](Oc2ccc(O)cc2)[C@H](O)[C@@H](O)[C@@H]1O,Potency,[15],inactive
CCOc1ccc(NC(C)=O)cc1,activity change % (negative = inhibition),[1],4.97%
same,Potency,[15],inactive
same,Potency,[2],inactive
same,Potency,[3],inactive
same,Potency,[4],inactive
same,Potency,[13],inactive
same,activation,[6],-2.67% and -5.43%
same,outcome,[10],inactive
same,activation,[11],1.23% and 0.542%
same,max response,[12],-5.21% and -4.18%
CCCN(CCC)S(=O)(=O)c1ccc(C(=O)O)cc1,activity change % (negative = inhibition),[1],8.08% and 3.53%
same,Potency,[15],inactive
same,Potency,[2],inactive
same,Potency,[3],inactive
same,Potency,[4],inactive
same,Potency,[13],inactive
same,activation,[6],-0.245% and -0.015%
same,activation,[7],0.183% and -3.09%
same,outcome,[10],inactive
same,activation,[11],-1.19% and -0.648%
same,max response,[12],-6.45% and -0.148%
CC1(COc2ccc(CC3SC(=O)NC3=O)cc2)CCCCC1 (stereo unspecified),activity change % (negative = inhibition),[1],-31.9%
same,Potency,[2],16.1 µM (active)
same,Potency,[3],inactive
same,Potency,[4],inactive
same,Potency,[5],inactive
same,activation,[7],0.57%
CCCCCCCCOc1ccc(C(=O)c2ccccc2)c(O)c1,activity change % (negative = inhibition),[1],-1.54%
same,Potency,[15],inactive
same,Potency,[2],inactive
same,Potency,[3],inactive
same,Potency,[13],inactive
same,activation,[6],-0.0929%
same,activation,[7],-6.3%
same,activation,[11],-9.5%
C[C@@H](O)[C@H]1C(=O)N2C(C(=O)O)=C([C@H]3CCCO3)S[C@H]12,Potency,[15],inactive
COc1cc(C(=O)N2CCCCCCC2)cc(OC)c1OC,Potency,[15],inactive
same,Potency,[2],inactive
CCCCN1C[C@H](O)[C@@H](O)[C@H](O)[C@H]1CO,Potency,[15],inactive
C[C@H]1[C@H]2CC[C@H]3[C@@H]4CC=C5C[C@@H](N(C)C)CC[C@]5(C)[C@H]4CC[C@]23CN1C,Potency,[15],inactive
NC(N)=NN=C(/C=C/c1ccc([N+](=O)[O-])o1)/C=C/c1ccc([N+](=O)[O-])o1,Potency,[15],0.0891 µM (active)
COc1ccc(CN(CCN(C)C)c2ncccn2)cc1,Potency,[15],inactive
same,Potency,[2],inactive
same,Potency,[3],inactive
CC(C)Cn1cnc2c1c(=O)n(C)c(=O)n2C,Potency,[15],inactive
same,Potency,[2],inactive
CN(C)CCOC(=O)C(c1ccccc1)C1(O)CCCC1 (stereo unspecified),Potency,[15],inactive
COc1cc(O)c(C(=O)c2ccccc2)cc1S(=O)(=O)O,Potency,[15],inactive
same,Potency,[2],inactive
same,Potency,[3],inactive
